Test results: PubChem BioAssay (NCI)
The panel holds about 83,000 compounds, 20% with a hit somewhere; the sample as a whole holds those more often.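 Note: values are percent growth. 100 is the growth of untreated cells, values between 100 and 0 indicate rising inhibition; between -100 and 0 indicates cell death.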 Activity calls are given as the source filed them. Rule for the calls: active = growth percent below 10; inactive = the rest.

What was measured:
Test in all cases: NCI-60 one-dose screen, 48 h (100 = growth as untreated, 0 = no growth, -100 = all killed)
Conditions in all cases: 10 µM unless noted
[1] = tested on: SK-MEL-2 melanoma
[2] = tested on: EKVX NSCLC
[3] = tested on: SN12C renal
[4] = tested on: UO-31 renal
[5] = tested on: TK-10 renal
[6] = tested on: ACHN renal
[7] = tested on: A498 renal
[8] = tested on: CCRF-CEM leukemia
[9] = tested on: MOLT-4 leukemia
[10] = tested on: SR leukemia
[11] = tested on: RPMI-8226 leukemia
[12] = tested on: OVCAR-8 ovarian
[13] = tested on: OVCAR-5 ovarian
[14] = tested on: OVCAR-4 ovarian
[15] = tested on: SK-OV-3 ovarian
[16] = tested on: IGROV1 ovarian
[17] = tested on: OVCAR-3 ovarian
[18] = tested on: HS 578T breast
[19] = tested on: NCI/ADR-RES ovarian
[20] = tested on: CAKI-1 renal

Measured: growth

COC(=O)CCCCCCCCC1(C)C=CC(C(C)O)=CC1 (stereo not drawn)
inactive: [1] 104% | [2] 102% | [3] 103% | [4] 100% | [5] 92.2% | [6] 114% | [7] 96.1% | [8] 99.7% | [9] 97.8% | [10] 89.8% | [11] 103% | [12] 105% | [13] 120% | [14] 110% | [15] 110% | [16] 99.7% | [17] 111% | [18] 117% | [19] 102%

COc1ccc2c(c1)OC13Oc4cc(OC)ccc4C=C1CCCC3=C2
inactive: [1] 15.7% | [2] 39.7% | [3] 44.1% | [4] 36.3% | [5] 47% | [6] 25.3% | [7] 69.8% | [12] 47.7% | [13] 47.2% | [14] 55.2% | [15] 60.1% | [16] 41.4% | [18] 45%
active: [8] 5.97% | [9] -3.56% | [10] 4.94% | [17] 5.62%

COc1ccc(Nc2nc(N)nc3c2CCc2occc2-3)cc1
inactive: [1] 106% | [2] 84.1% | [3] 99.5% | [4] 83.7% | [5] 121% | [6] 104% | [7] 98.2% | [8] 97.3% | [9] 94.3% | [10] 85.8% | [11] 101% | [12] 102% | [13] 106% | [14] 96.9% | [15] 97.8% | [16] 102% | [17] 103% | [18] 105% | [19] 96.2%

CN1CCCC1=Nc1ccccc1
inactive: [1] 114% | [2] 103% | [3] 95.5% | [4] 92.2% | [5] 107% | [6] 115% | [20] 94.6% | [9] 101% | [10] 91.9% | [11] 107% | [12] 105% | [13] 118% | [16] 111% | [17] 128% | [18] 106% | [19] 104%

COc1cc2nc(-c3ccc(C(F)(F)F)cc3)cc(OCCN3CCCC3)c2cc1OC
inactive: [1] 105% | [2] 68.8% | [3] 72.2% | [4] 54.2% | [5] 92.9% | [6] 84.1% | [20] 68.7% | [9] 74.2% | [10] 29.9% | [11] 55.9% | [12] 91% | [14] 94.9% | [15] 86.3% | [16] 60.9% | [17] 97.3% | [18] 79.8% | [19] 72.9%

CC1NC(=S)NC(=O)/C1=C/c1cc(=O)oc2c1ccc1ccccc12 (stereo not drawn)
inactive: [1] 91% | [2] 88.7% | [3] 95.6% | [4] 73.6% | [5] 123% | [6] 95.6% | [7] 101% | [8] 81% | [9] 88.6% | [10] 94% | [11] 102% | [12] 87.5% | [13] 105% | [14] 95.7% | [15] 94.4% | [16] 91.9% | [17] 100% | [18] 94.4% | [19] 92.7%

N#CSCC1CC(O)(c2ccccc2)C(c2ccccc2)C(c2ccc(F)cc2)O1 (stereo not drawn)
inactive: [1] 53.6% | [2] 14% | [4] 11.2% | [6] 25.2% | [20] 15.2% | [11] 12.4% | [12] 44.6% | [13] 51.3% | [14] 15.8% | [15] 80.2% | [16] 17.1% | [19] 35.3%
active: [3] -26.9% | [5] 0.365% | [9] -22% | [10] -3.15% | [17] -84.2% | [18] -11.2%

Cc1ccc(O)c(C(=O)O)c1
inactive: [1] 109% | [2] 118% | [3] 104% | [4] 94% | [5] 72.7% | [6] 106% | [7] 99.9% | [8] 98.1% | [9] 97.7% | [10] 101% | [11] 103% | [12] 112% | [13] 108% | [14] 122% | [15] 106% | [16] 95.3% | [17] 107% | [18] 108% | [19] 111%

Cc1ccc(-c2csc(/N=C3\C(=O)Nc4ccccc43)n2)cc1
active: [1] -51.2% | [5] 8.33% | [7] 5.79% | [8] 6.64% | [9] -19.5% | [10] -30.2% | [11] -20.2% | [17] -10.7%
inactive: [2] 33.6% | [3] 23.4% | [4] 42% | [6] 36.7% | [12] 16.3% | [13] 60.8% | [14] 36% | [15] 32.4% | [16] 25.3% | [18] 31.2% | [19] 81%

O=S(=O)(NCCCNc1nccc(-c2c(-c3cccc(O)c3)nc3occn23)n1)c1ccc(F)cc1
inactive: [1] 50.6% | [2] 101% | [3] 74.9% | [4] 92.1% | [5] 116% | [6] 79.1% | [20] 72.2% | [9] 70% | [10] 76.6% | [11] 77% | [12] 79% | [13] 128% | [14] 110% | [15] 71.1% | [16] 76.2% | [17] 96.8% | [18] 82.3% | [19] 105%

CC(O)/C=C/C=C/C(O)CC/C=C/C(=O)NCC(C)(C)O (stereo not drawn)
inactive: [1] 81.9% | [2] 107% | [3] 99.2% | [4] 78.4% | [5] 109% | [6] 106% | [7] 99.7% | [8] 95% | [9] 76.2% | [10] 66.4% | [11] 100% | [12] 93.3% | [13] 113% | [14] 106% | [15] 111% | [16] 117% | [17] 115% | [18] 99.8% | [19] 109%

C[C@H]1[C@H](C)CC[C@]2(CO)CC[C@]3(C)C(=CC[C@@H]4[C@@]5(C)Cc6c([nH]c7ccccc67)C(C)(C)[C@@H]5CC[C@]43C)[C@H]12
inactive: [1] 85.2% | [2] 75.5% | [3] 55.6% | [4] 74.3% | [5] 86.3% | [6] 60.8% | [20] 73.2% | [9] 67% | [11] 83.7% | [12] 77% | [13] 116% | [14] 89.8% | [15] 96.9% | [16] 88.8% | [17] 87.4% | [18] 74.6% | [19] 90.6%

O=C(Nc1ccc(Nc2ncccn2)cc1)NC1C=c2ccccc2=CC1 (stereo not drawn)
inactive: [1] 102% | [2] 106% | [3] 92.5% | [4] 80.5% | [5] 112% | [6] 105% | [7] 96.9% | [8] 90% | [9] 87.5% | [10] 98.1% | [11] 100% | [12] 98.1% | [14] 111% | [15] 106% | [16] 106% | [17] 107% | [18] 100% | [19] 106%

COc1ccc2c(/C=C3/C(=O)NC(=S)NC3C)cc(=O)oc2c1 (stereo not drawn)
inactive: [1] 86.8% | [2] 101% | [3] 97.7% | [4] 88.3% | [5] 93.5% | [6] 108% | [7] 91.5% | [8] 93.2% | [9] 90.5% | [10] 96.6% | [11] 117% | [12] 91.6% | [13] 94.1% | [14] 100% | [15] 100% | [16] 96.2% | [17] 101% | [18] 100% | [19] 99%

CCOC(=O)N1CCc2c(sc3nc4nc[nH]n4c(=O)c23)C1
inactive: [1] 96.6% | [2] 92.4% | [3] 97.3% | [4] 81.9% | [5] 105% | [6] 103% | [7] 82.3% | [8] 97.8% | [9] 100% | [10] 101% | [11] 98.2% | [12] 103% | [14] 109% | [15] 96.7% | [16] 91.4% | [17] 105% | [18] 95.8% | [19] 97%

Cc1n[nH]c(C)c1-c1c(C)n[nH]c1C
active: [3] 9.52% | [4] -0.471% | [6] -47.7% | [20] -36% | [9] 0.721% | [10] -6.74% | [13] 2.14% | [14] -17.5% | [16] 5.52% | [17] -53.4% | [18] -8.48% | [19] 9.39%
inactive: [1] 29.9% | [2] 18.2% | [5] 13% | [12] 12.4% | [15] 46.8%

Cc1nccc2c3ccc(OCc4cn(-c5ccc(Cl)cc5)nn4)cc3n(CCCc3ccccc3)c12
active: [3] 6.96% | [4] -87.1% | [5] -16.1% | [6] -20.4% | [8] 2.43% | [10] -34.1% | [11] 7.63% | [12] -33.2% | [14] -51.1% | [18] -35.7% | [19] -44.1%
inactive: [1] 90.8% | [2] 66.3% | [7] 87.5% | [9] 18.2% | [13] 43.4% | [15] 53.2% | [16] 34% | [17] 26.6%
